Values joined by “and” are separate entries in the source; they are usually repeats but may differ in a detail not shown here. Equal entries are not always repeated. Results filed as inconclusive are left out. Where a call stands in place of a potency, no number is given. Some compounds were tested as several samples or in several runs, with calls that do not always agree. Active and inactive are the calls of the source. Calls follow the shape of the dose curve; as a rule, active = well fitted curve in the direction sought with a large enough effect in the repeat runs; inconclusive = weak or mixed curves; inactive = no such curve, though single readings can be large; an effect the other way counts as inactive or inconclusive.
Potency is read from the fitted curve at half-maximal effect.

Test system in one assay: not listed separately
The experiment in a line: qHTS assay to identify small molecule antagonists of the estrogen receptor alpha (ER-alpha) signaling pathway using the BG1 cell line - cell viability counter screen (AID 743081).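 Also: compound given together with 17beta-estradiol as the ER stimulus; nearly all actives have a fitted effect of over 45% in size.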 The note with it: BG1Luc4E2 viability, CellTiter-Fluor, 22 h; series mostly up to 70.3 µM.
In the case of `CC1(C)C[C@@H]1C(=O)N/C(=C\CCCCSC[C@H](N)C(=O)O)C(=O)O`, the Potency result was “inactive”.
On the same count and under the same terms, then `Cc1cc(-c2ccc(N=Nc3ccc4c(S(=O)(=O)O)cc(S(=O)(=O)O)c(N)c4c3O)c(C)c2)ccc1N=Nc1ccc2c(S(=O)(=O)O)cc(S(=O)(=O)O)c(N)c2c1O`, with “inactive”; and `Clc1nc(C(Cl)(Cl)Cl)c(Cl)c(Cl)c1Cl`, with “inactive”; and `O=C1c2ccccc2C(=O)C1c1ccc(F)cc1`, with “inactive”.
With `CC(=O)OCC(=O)[C@@]1(O)CC[C@H]2[C@@H]3C[C@H](C)C4=CC(=O)C=C[C@]4(C)[C@H]3[C@@H](O)C[C@@]21C`, the Potency result is “inactive”.
Regarding `CC(C)c1ccc2sc3ccccc3c(=O)c2c1`, the Potency result is “inactive”.
For `CC(=O)Oc1cc(C(F)(F)F)ccc1C(=O)O`, the Potency entry is “inactive”.
Regarding `N[C@H](C(=O)O)[C@@H]1CC(Cl)=NO1`, the Potency entry is “inactive”.
On the same count and under the same terms, the entry for `CC1CCCCN1CCCOC(=O)c1ccccc1` (configuration not stated) is “inactive”; for `O=C1CCC(c2ccc(-n3ccnc3)cc2)=NN1` it is “inactive”; for `COc1cc(/C=C/C(=O)CC(=O)/C=C/c2ccc(O)c(OC)c2)ccc1O` it is “inactive and 54.8 µM (active)”.
In the case of `CSCC[C@H](NC(=O)[C@H](Cc1ccc(OS(=O)(=O)O)cc1)NC(=O)[C@@H](N)CC(=O)O)C(=O)NCC(=O)N[C@@H](Cc1c[nH]c2ccccc12)C(=O)N[C@@H](CCSC)C(=O)N[C@@H](CC(=O)O)C(=O)N[C@@H](Cc1ccccc1)C(N)=O`, the Potency entry is “inactive”.
Same read-out and setting: then `O=C1OC(=O)c2cc(-c3ccc4c(c3)C(=O)OC4=O)ccc21`, with “inactive”; and `C=N[C@@H](C(=O)N[C@@H]1C(=O)N2[C@@H]1SC(C)(C)[C@@H]2C(=O)O)c1ccccc1`, with “inactive”.
The same measure, in the same setting: then `CN(C)CCc1c[nH]c2ccc(Cn3cncn3)cc12`, with “inactive”; and `FC(F)(F)COCC(F)(F)F`, with “inactive”.
As for `CCCCCCCCCC[N+](C)(CCCCCCCCCC)CCC[Si](OC)(OC)OC`, the Potency result is “inactive”.
Turning to `N[C@@H](Cc1ccc(O)c(O)c1)C(=O)O`, the Potency result is “inactive”.
Regarding `C[C@@H]1C[C@H]2[C@@H]3C[C@H](F)C4=CC(=O)C=C[C@]4(C)[C@@]3(Cl)[C@@H](O)C[C@]2(C)[C@H]1C(=O)COC(=O)C(C)(C)C`, the Potency entry was “inactive”.
The same measure, in the same setting: the entry for `CC(Cc1ccc(O)c(O)c1)C(C)Cc1ccc(O)c(O)c1` (configuration not stated) is “inactive”.
The same measure, in the same setting: then `O=C1OC(O)C(C(Cl)Cl)=C1Cl` (configuration not stated), with “inactive”; and `NC(=O)CC[C@@H]1NC(=O)[C@H](Cc2ccccc2)NC(=O)[C@H](Cc2ccc(O)cc2)NC(=O)[C@@H](N)CSSC[C@@H](C(=O)N2CCC[C@H]2C(=O)N[C@@H](CCCN=C(N)N)C(=O)NCC(N)=O)NC(=O)[C@H](CC(N)=O)NC1=O`, with “inactive”.
In the case of `Cc1c(N)nc([C@H](CC(N)=O)NC[C@H](N)C(N)=O)nc1C(=O)N[C@H](C(=O)N[C@H](C)[C@@H](O)[C@H](C)C(=O)N[C@H](C(=O)NCCc1nc(-c2nc(C(=O)NCCCCN=C(N)N)cs2)cs1)[C@@H](C)O)[C@@H](O[C@@H]1O[C@@H](CO)[C@@H](O)[C@H](O)[C@@H]1O[C@H]1O[C@H](CO)[C@@H](O)[C@H](OC(N)=O)[C@@H]1O)c1cnc[nH]1`, the Potency result is “inactive”.
Turning to `CCC(NC(C)C)C(O)c1ccc(O)c(O)c1` (configuration not stated), the Potency entry was “inactive”.
Take `CCCCCCOC(=O)c1cccnc1`: the Potency result is “inactive”.
For `CC(C)C[C@H](NC(=O)[C@@H](COC(C)(C)C)NC(=O)[C@H](Cc1ccc(O)cc1)NC(=O)[C@H](CO)NC(=O)[C@H](Cc1c[nH]c2ccccc12)NC(=O)[C@H](Cc1cnc[nH]1)NC(=O)[C@@H]1CCC(=O)N1)C(=O)N[C@@H](CCCN=C(N)N)C(=O)N1CCC[C@H]1C(=O)NNC(N)=O`, the Potency result is “inactive”.
The same measure, in the same setting: then `CC(=O)OCC1=C(C(=O)O)N2C(=O)[C@@H](NC(=O)Cc3ccccc3)[C@H]2SC1`, with “inactive”; and `NS(=O)(=O)c1cc(Cl)c(Cl)c(S(N)(=O)=O)c1`, with “inactive”; and `O=c1[nH]c(=O)n([C@H]2C[C@H](O)[C@@H](CO)O2)cc1/C=C/Br`, with “inactive”.
For the compound `C[C@H]1O[C@@H](O[C@H]2CC[C@@]3(C)[C@H](CC[C@@H]4[C@@H]3C[C@@H](O)[C@]3(C)[C@@H](C5=CC(=O)OC5)CC[C@]43O)C2)C[C@H](O)[C@@H]1O[C@H]1C[C@H](O)[C@H](O[C@H]2C[C@H](O)[C@H](O[C@@H]3O[C@H](CO)[C@@H](O)[C@H](O)[C@H]3O)[C@@H](C)O2)[C@@H](C)O1`, the Potency entry is “inactive”.
The same measure, in the same setting: the entry for `Oc1ccc(Cl)c2c1CCC2` is “inactive”; for `N[C@H](CO)C(=O)O` it is “inactive”.
As for `CC1(C)S[C@@H]2[C@H](NC(=O)[C@H](N)c3ccc(O)cc3)C(=O)N2[C@H]1C(=O)O`, the Potency result is “inactive”.

In the next assay the target is Aromatase (Homo sapiens) (UniProt P11511). The experiment in a line: qHTS assay to identify aromatase inhibitors (AID 743083). Also: nearly all actives have a fitted effect of over 55% in size. The note with it: MCF-7 aro ERE, testosterone-driven ERE luciferase, 24 h; series mostly up to 70.3 µM. (In general: In qHTS, concentration-response curves come from the screen itself.)
Aromatase (Homo sapiens), sequence (P11511 whole entry, looked up): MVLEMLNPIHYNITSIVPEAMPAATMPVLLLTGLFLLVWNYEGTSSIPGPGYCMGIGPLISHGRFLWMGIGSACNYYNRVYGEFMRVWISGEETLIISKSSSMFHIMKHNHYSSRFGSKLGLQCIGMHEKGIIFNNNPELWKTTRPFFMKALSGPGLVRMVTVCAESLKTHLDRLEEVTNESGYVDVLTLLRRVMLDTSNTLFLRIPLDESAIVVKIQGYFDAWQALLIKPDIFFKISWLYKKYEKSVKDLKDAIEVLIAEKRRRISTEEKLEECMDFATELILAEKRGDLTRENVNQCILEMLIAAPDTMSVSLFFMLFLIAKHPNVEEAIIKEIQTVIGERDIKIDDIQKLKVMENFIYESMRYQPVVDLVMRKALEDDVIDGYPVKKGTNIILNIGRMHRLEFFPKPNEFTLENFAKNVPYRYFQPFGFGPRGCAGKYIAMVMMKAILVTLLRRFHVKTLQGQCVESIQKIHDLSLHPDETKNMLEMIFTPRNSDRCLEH
For the compound `CC1(C)C[C@@H]1C(=O)N/C(=C\CCCCSC[C@H](N)C(=O)O)C(=O)O`, the Potency entry is “inactive”.
Still for that read-out and setting: then `Cc1cc(-c2ccc(N=Nc3ccc4c(S(=O)(=O)O)cc(S(=O)(=O)O)c(N)c4c3O)c(C)c2)ccc1N=Nc1ccc2c(S(=O)(=O)O)cc(S(=O)(=O)O)c(N)c2c1O`, with 26.6 µM (active); and `O=C1c2ccccc2C(=O)C1c1ccc(F)cc1`, with “inactive”.
For the compound `CC(=O)OCC(=O)[C@@]1(O)CC[C@H]2[C@@H]3C[C@H](C)C4=CC(=O)C=C[C@]4(C)[C@H]3[C@@H](O)C[C@@]21C`, the Potency result is “inactive”.
`CC(C)c1ccc2sc3ccccc3c(=O)c2c1`: the Potency result was “inactive”.
For the compound `CC(=O)Oc1cc(C(F)(F)F)ccc1C(=O)O`, the Potency result was “inactive”.
On the same count and under the same terms, the figure for `NCc1cccc(C2CCN(C(=O)c3ccc(C#Cc4ccccc4F)o3)CC2)c1` is 68.6 µM (active).
As to `CC1CCCCN1CCCOC(=O)c1ccccc1` (configuration not stated), the Potency result was “inactive”.
As for `O=C1CCC(c2ccc(-n3ccnc3)cc2)=NN1`, the Potency is 6.68 µM (active).
`COc1cc(/C=C/C(=O)CC(=O)/C=C/c2ccc(O)c(OC)c2)ccc1O`: the Potency result was “inactive and 48.9 µM (active)”.
For the compound `CSCC[C@H](NC(=O)[C@H](Cc1ccc(OS(=O)(=O)O)cc1)NC(=O)[C@@H](N)CC(=O)O)C(=O)NCC(=O)N[C@@H](Cc1c[nH]c2ccccc12)C(=O)N[C@@H](CCSC)C(=O)N[C@@H](CC(=O)O)C(=O)N[C@@H](Cc1ccccc1)C(N)=O`, the Potency result was “inactive”.
The same measure, in the same setting: the entry for `O=C1OC(=O)c2cc(-c3ccc4c(c3)C(=O)OC4=O)ccc21` is “inactive”.
As to `CCOc1ccc([N+](=O)[O-])cc1`, the Potency was 27.7 µM (active).
Regarding `C=N[C@@H](C(=O)N[C@@H]1C(=O)N2[C@@H]1SC(C)(C)[C@@H]2C(=O)O)c1ccccc1`, the Potency entry was “inactive”.
On to `CN(C)CCc1c[nH]c2ccc(Cn3cncn3)cc12`, for which the Potency entry was “inactive”.
With `FC(F)(F)COCC(F)(F)F`, the Potency entry was “inactive”.
Still for that read-out and setting: the figure for `CCCCCCCCCC[N+](C)(CCCCCCCCCC)CCC[Si](OC)(OC)OC` is 61.1 µM (active).
With `N[C@@H](Cc1ccc(O)c(O)c1)C(=O)O`, the Potency entry was “inactive”.
Same read-out and setting: the entry for `C[C@@H]1C[C@H]2[C@@H]3C[C@H](F)C4=CC(=O)C=C[C@]4(C)[C@@]3(Cl)[C@@H](O)C[C@]2(C)[C@H]1C(=O)COC(=O)C(C)(C)C` is “inactive”; for `CC(Cc1ccc(O)c(O)c1)C(C)Cc1ccc(O)c(O)c1` (configuration not stated) it is “inactive”.
`NC(N)=NCCCCN=C(N)N`: the Potency entry was “inactive”.
With `NC(=O)CC[C@@H]1NC(=O)[C@H](Cc2ccccc2)NC(=O)[C@H](Cc2ccc(O)cc2)NC(=O)[C@@H](N)CSSC[C@@H](C(=O)N2CCC[C@H]2C(=O)N[C@@H](CCCN=C(N)N)C(=O)NCC(N)=O)NC(=O)[C@H](CC(N)=O)NC1=O`, the Potency entry is “inactive”.
Still for that read-out and setting: then `Cc1c(N)nc([C@H](CC(N)=O)NC[C@H](N)C(N)=O)nc1C(=O)N[C@H](C(=O)N[C@H](C)[C@@H](O)[C@H](C)C(=O)N[C@H](C(=O)NCCc1nc(-c2nc(C(=O)NCCCCN=C(N)N)cs2)cs1)[C@@H](C)O)[C@@H](O[C@@H]1O[C@@H](CO)[C@@H](O)[C@H](O)[C@@H]1O[C@H]1O[C@H](CO)[C@@H](O)[C@H](OC(N)=O)[C@@H]1O)c1cnc[nH]1`, with “inactive”; and `CC[C@@H](C(=O)[C@@H](C)[C@@H](O)[C@H](C)CCc1ccc(C)c(O)c1C(=O)O)[C@H]1O[C@](CC)([C@H]2CC[C@](O)(CC)[C@H](C)O2)C[C@@H]1C`, with “inactive”.
The same measure, in the same setting: then `CCC(NC(C)C)C(O)c1ccc(O)c(O)c1` (configuration not stated), with “inactive”; and `CCCCCCOC(=O)c1cccnc1`, with “inactive”; and `CC(C)C[C@H](NC(=O)[C@@H](COC(C)(C)C)NC(=O)[C@H](Cc1ccc(O)cc1)NC(=O)[C@H](CO)NC(=O)[C@H](Cc1c[nH]c2ccccc12)NC(=O)[C@H](Cc1cnc[nH]1)NC(=O)[C@@H]1CCC(=O)N1)C(=O)N[C@@H](CCCN=C(N)N)C(=O)N1CCC[C@H]1C(=O)NNC(N)=O`, with “inactive”.
On the same count and under the same terms, the entry for `CC(=O)OCC1=C(C(=O)O)N2C(=O)[C@@H](NC(=O)Cc3ccccc3)[C@H]2SC1` is “inactive”.
For the compound `NS(=O)(=O)c1cc(Cl)c(Cl)c(S(N)(=O)=O)c1`, the Potency entry was “inactive”.
Still for that read-out and setting: the entry for `O=c1[nH]c(=O)n([C@H]2C[C@H](O)[C@@H](CO)O2)cc1/C=C/Br` is “inactive”; for `C[C@H]1O[C@@H](O[C@H]2CC[C@@]3(C)[C@H](CC[C@@H]4[C@@H]3C[C@@H](O)[C@]3(C)[C@@H](C5=CC(=O)OC5)CC[C@]43O)C2)C[C@H](O)[C@@H]1O[C@H]1C[C@H](O)[C@H](O[C@H]2C[C@H](O)[C@H](O[C@@H]3O[C@H](CO)[C@@H](O)[C@H](O)[C@H]3O)[C@@H](C)O2)[C@@H](C)O1` it is “inactive”.
On the same count and under the same terms, the entry for `Oc1ccc(Cl)c2c1CCC2` is “inactive”.
For `N[C@H](CO)C(=O)O`, the Potency entry was “inactive”.
On the same count and under the same terms, the entry for `CC1(C)S[C@@H]2[C@H](NC(=O)[C@H](N)c3ccc(O)cc3)C(=O)N2[C@H]1C(=O)O` is “inactive”.

For the origin of these results see PubChem BioAssay (Tox21).
